Measurements taken from PubChem BioAssay (EPA / NIEHS).
Activity calls are given as the source filed them. Rule for the calls: active = hit-call score of the fitted dose curve at least 0.9, where 1 is the maximum; inactive = score below 0.9.

How the values were obtained:
[1] = Tanguay_ZF_120hpf_MORT: Oregon State University Tanguay Lab 120 Hour Post-fertilization zebrafish Assay for Mortality (AID 2284399)
Summary of the method: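 Mortality, recorded present/absent via brightfield imaging at 24 and 120 hpf, in 5D zebrafish embryos exposed statically from 6 hpf after pronase chorion removal. Exposure at 28C, 0.64% DMSO vehicle, DMSO baseline.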

[2] = Tanguay_ZF_120hpf_EDEM: Oregon State University Tanguay Lab 120 Hour Post-fertilization zebrafish Assay for Edema Malformation (AID 2284400)
Summary of the method: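 Edema recorded as a binary endpoint under brightfield at 120 hpf, excluding embryos that died. Exposure was static, sealed, 28C, from 6 hpf in dechorionated wild-type larvae, final DMSO 0.64%, DMSO as baseline.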

[3] = Tanguay_ZF_120hpf_BRN: Oregon State University Tanguay Lab 120 Hour Post-fertilization zebrafish Assay for Brain Region Malformation (AID 2284402)
Summary of the method: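 Binary brightfield scoring of brain malformation at 120 hpf in 5D wild-type larvae, chorion removed with pronase at 4 hpf. Static exposure began at 6 hpf, 28C, sealed plates, DMSO 0.64% (vol/vol) as vehicle baseline.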

[4] = Tanguay_ZF_120hpf_ANY: Oregon State University Tanguay Lab 120 Hour Post-fertilization zebrafish Assay for Any Mortality and Malformation (AID 2284404)
Summary of the method: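 Dechorionated Tropical 5D wild-type embryos, one per well from 6 hpf, static exposure in sealed, dark plates at 28C until 120 hpf, 0.64% DMSO final. Brightfield scoring of mortality and malformations as binary presence/absence, pooling 13 morphology endpoints.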

[5] = CCTE_Padilla_ZF_Score.Edema: CCTE's 144 Hour Post-fertilization zebrafish Assay Score for Edema Malformation, Padilla Lab (AID 2284406)
Summary of the method: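 Edema scored at 6 dpf by two blinded observers under a stereo microscope, in single outbred wild-type larvae exposed from 6-8 hpf in sealed wells (Hanks', 26C, 14:10 h light) and chemical-free after a 5 dpf rinse.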

[6] = CCTE_Padilla_ZF_Score.Spine: CCTE's 144 Hour Post-fertilization zebrafish Assay Score for Spine Malformation, Padilla Lab (AID 2284407)
Summary of the method: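 Spine malformation scored at 6 dpf by two independent blinded observers under stereomicroscope, after static sealed exposure from 6–8 hpf at 26C in Hanks' solution with rinse on 5 dpf. Positive-direction fit against DMSO control.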

[7] = CCTE_Padilla_ZF_Score.Swim_bladder: CCTE's 144 Hour Post-fertilization zebrafish Assay Score for Swim Bladder Malformation, Padilla Lab (AID 2284408)
Summary of the method: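 Swim bladder inflation scored at 6 dpf by two blinded observers under a stereo microscope. Exposure ran from 6–8 hpf in sealed wells of 10% Hanks' at 26C, with rinsing at 5 dpf; DMSO served as baseline.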

[8] = CCTE_Padilla_ZF_Score.Position: CCTE's 144 Hour Post-fertilization zebrafish Assay Score for Position, Padilla Lab (AID 2284409)
Summary of the method: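 Wild-type zebrafish embryos (with chorions) exposed singly from 6–8 hpf in sealed wells of Hanks' solution at 26C, rinsed at 5 dpf. At 6 dpf, blinded assessors scored abnormal water-column position by brightfield stereomicroscopy, relative to DMSO.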

[9] = CCTE_Padilla_ZF_Score.Living: CCTE's 144 Hour Post-fertilization zebrafish Assay Score for Viability, Padilla Lab (AID 2284410);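 note: larval death at 6 dpf judged by absent heartbeat or coagulation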
Summary of the method: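 Mortality at 6 dpf, judged as absent heartbeat or coagulation by two blinded observers, after sealed static exposure beginning at 6–8 hpf at 26C. Larvae were rinsed free of chemical at 5 dpf, and activity was fitted relative to DMSO.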

[10] = CCTE_Padilla_ZF_Score.Tail: CCTE's 144 Hour Post-fertilization zebrafish Assay Score for Tail Malformation, Padilla Lab (AID 2284414)
Summary of the method: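 Tail malformations were scored at 6 dpf by two blinded assessors under a stereo microscope. Chorionated embryos had been exposed from 6-8 hpf in sealed wells of 10% Hanks' at 26 C, then rinsed free of chemical at 5 dpf.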

[11] = CCTE_Padilla_ZF_Score.Blood_pooling: CCTE's 144 Hour Post-fertilization zebrafish Assay Score for Blood Pooling, Padilla Lab (AID 2284415)
Summary of the method: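 Blood pooling was scored at 6 dpf under a stereo microscope by two blinded assessors, fitted upward against DMSO. Single embryos were dosed at 6–8 hpf in 10% Hanks', kept sealed at 26C (14:10 h cycle) and rinsed at 5 dpf.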

[12] = CCTE_Padilla_ZF_Score.Any: CCTE's 144 Hour Post-fertilization zebrafish Assay Score for Any Mortality or Malformation, Padilla Lab (AID 2284416)
Summary of the method: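 Wild-type zebrafish embryos with chorions, one per well in 10% Hanks' from 6–8 hpf, dosed in sealed plates at 26 C, 14:10 h light:dark; rinsed at 5 dpf; blinded scoring at 6 dpf for death or malformation, versus DMSO.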

[13] = CCTE_Padilla_ZF_Score.General: CCTE's 144 Hour Post-fertilization zebrafish Assay Score for General Malformation, Padilla Lab (AID 2284411)
Summary of the method: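 Malformation, death and hatching were scored at 6 dpf by two blinded observers under a stereo microscope. Embryos were dosed singly from 6-8 hpf in sealed plates of 10% Hanks' at 26C and rinsed on 5 dpf; DMSO baseline.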

[14] = CCTE_Padilla_ZF_Score.Craniofacial: CCTE's 144 Hour Post-fertilization zebrafish Assay Score for Craniofacial Malformation, Padilla Lab (AID 2284405)
Summary of the method: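 Craniofacial defects were scored at 6 dpf by two blinded observers using stereomicroscopy. Exposure of wild-type embryos began at 6–8 hpf in sealed wells of 10% Hanks' solution at 26C, with chemical removed by rinsing at 5 dpf.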

[15] = Tanguay_ZF_120hpf_TCHR: Oregon State University Tanguay Lab 120 Hour Post-fertilization zebrafish Assay for Touch Responsive (AID 2284403)
Summary of the method: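 Binary touch-response calls are made at 120 hpf in 5D wild-type zebrafish larvae. These larvae were dechorionated with pronase and exposed singly from 6 hpf in sealed, dark plates at 28 °C with 0.64% DMSO final; dead embryos are excluded.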

Measured: AC50

OCC(F)(F)C(F)(F)C(F)(F)F
inactive: [1] | [2] | [3] | [4] | [5] | [6] | [7] | [8] | [9] | [10] | [11] | [12]

O=C(O)C(F)(F)C(F)(F)F
inactive: [1] | [2] | [3] | [4] | [5] | [6] | [7] | [8] | [13] | [10] | [11] | [12]

OCCCC(F)(F)C(F)(F)C(F)(F)C(F)(F)C(F)(F)C(F)(F)C(F)(F)F
inactive: [1] | [2] | [3] | [4] | [6] | [8] | [9] | [13] | [10] | [11]
active: [5] 36.4 µM | [7] 88.1 µM | [12] 38.7 µM

OCCCC(F)(F)C(F)(F)C(F)(F)F
inactive: [1] | [2] | [3] | [4] | [14] | [5] | [6] | [7] | [8] | [9] | [10] | [11] | [12]

O=P(O)(O)OCCC(F)(F)C(F)(F)C(F)(F)C(F)(F)C(F)(F)C(F)(F)F
inactive: [2] | [3] | [15] | [14] | [5] | [6] | [7] | [8] | [13] | [10] | [11] | [12]
active: [1] 18.7 µM | [4] 39.1 µM

O=C(O)C(F)(F)C(F)(F)OC(F)(F)F
inactive: [1] | [2] | [3] | [4] | [5] | [6] | [7] | [8] | [13] | [10] | [11] | [12]

FC(F)(F)C(F)(F)C(F)(F)C(F)(F)C(F)(F)C(F)(F)CC1CO1 (centres undefined)
inactive: [1] | [2] | [3] | [4] | [5] | [6] | [7] | [8] | [9] | [10] | [11] | [12]

OCC(F)(F)C(F)(F)C(F)(F)C(F)F
inactive: [1] | [2] | [3] | [4] | [5] | [6] | [7] | [8] | [9] | [10] | [11] | [12]

Cc1ccc(S(=O)(=O)OCC(F)(F)C(F)(F)C(F)(F)C(F)(F)C(F)(F)C(F)F)cc1
active: [7] 9.81 µM | [12] 22.9 µM
inactive: [1] | [2] | [3] | [4] | [5] | [6] | [8] | [9] | [10] | [11]

C=CC(=O)OCC(F)(F)C(F)(F)C(F)(F)C(F)(F)COC(=O)C=C
active: [1] 17.5 µM | [4] 14.2 µM | [5] 4.88 µM | [7] 4.37 µM | [12] 4.38 µM
inactive: [2] | [3] | [6] | [8] | [13] | [10] | [11]

FC(F)(F)C(F)(F)C(F)(F)C(F)(F)C(F)(F)C(F)(F)C(F)(F)C(F)(F)CCS
inactive: [1] | [2] | [3] | [15] | [4] | [5] | [6] | [7] | [8] | [10] | [11] | [12]

FC1CC(F)(F)C(F)(F)C1(F)F (centres undefined)
inactive: [1] | [2] | [3] | [4]

N=C(N)C(F)(F)C(F)(F)C(F)(F)C(F)(F)C(F)(F)C(F)(F)C(F)(F)F
active: [12] 22.2 µM
inactive: [1] | [2] | [3] | [4] | [5] | [6] | [7] | [8] | [13] | [10] | [11]

O=C(O)C(F)(F)C(F)(F)C(F)(F)C(F)(F)C(F)(F)C(F)(F)C(F)(F)C(F)(F)Cl
inactive: [1] | [6] | [10] | [11]
active: [2] 37.2 µM | [3] 47.7 µM | [4] 39.8 µM | [14] 35.7 µM | [5] 36.6 µM | [7] 9.95 µM | [8] 70.4 µM | [12] 10 µM

C=CC(F)(F)C(F)(F)C(F)(F)C(F)(F)C(F)(F)C(F)(F)C(F)(F)C(F)(F)F
inactive: [1] | [2] | [3] | [4] | [14] | [5] | [6] | [7] | [8] | [10] | [11] | [12]

C=CC(=O)OCC(F)(F)C(F)(F)C(F)(F)C(F)(F)C(F)(F)C(F)(F)C(F)(F)F
inactive: [1] | [2] | [3] | [15] | [4] | [5] | [6] | [7] | [8] | [13] | [10] | [11] | [12]
